From PubChem BioAssay AID1942 (Johns Hopkins Ion Channel Center, 2009)
Out of some 2,400 compounds screened, about 580 (24%) were called active.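 Rule for the calls: active = activity change at or above the mean plus 3 SD of buffer wells without dofetilide, per plate; inactive = the rest.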 Not all results are given here.

Biological target: Potassium voltage-gated channel subfamily KQT member 2 (Rattus norvegicus) (UniProt O88943)
Experiment: KCNQ2 potentiation in CHO cells – cell-based, FluxOR thallium flux, counter-screen for hERG block protector project, confirmation (AID 1942);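 note: normalized value minus buffer-control mean plus three SD of buffer wells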
Conditions: FluxOR thallium flux fluorescence, at 10 µM, stronger effect = higher value

Potassium voltage-gated channel subfamily KQT member 2 (Rattus norvegicus), sequence (O88943 whole entry, looked up): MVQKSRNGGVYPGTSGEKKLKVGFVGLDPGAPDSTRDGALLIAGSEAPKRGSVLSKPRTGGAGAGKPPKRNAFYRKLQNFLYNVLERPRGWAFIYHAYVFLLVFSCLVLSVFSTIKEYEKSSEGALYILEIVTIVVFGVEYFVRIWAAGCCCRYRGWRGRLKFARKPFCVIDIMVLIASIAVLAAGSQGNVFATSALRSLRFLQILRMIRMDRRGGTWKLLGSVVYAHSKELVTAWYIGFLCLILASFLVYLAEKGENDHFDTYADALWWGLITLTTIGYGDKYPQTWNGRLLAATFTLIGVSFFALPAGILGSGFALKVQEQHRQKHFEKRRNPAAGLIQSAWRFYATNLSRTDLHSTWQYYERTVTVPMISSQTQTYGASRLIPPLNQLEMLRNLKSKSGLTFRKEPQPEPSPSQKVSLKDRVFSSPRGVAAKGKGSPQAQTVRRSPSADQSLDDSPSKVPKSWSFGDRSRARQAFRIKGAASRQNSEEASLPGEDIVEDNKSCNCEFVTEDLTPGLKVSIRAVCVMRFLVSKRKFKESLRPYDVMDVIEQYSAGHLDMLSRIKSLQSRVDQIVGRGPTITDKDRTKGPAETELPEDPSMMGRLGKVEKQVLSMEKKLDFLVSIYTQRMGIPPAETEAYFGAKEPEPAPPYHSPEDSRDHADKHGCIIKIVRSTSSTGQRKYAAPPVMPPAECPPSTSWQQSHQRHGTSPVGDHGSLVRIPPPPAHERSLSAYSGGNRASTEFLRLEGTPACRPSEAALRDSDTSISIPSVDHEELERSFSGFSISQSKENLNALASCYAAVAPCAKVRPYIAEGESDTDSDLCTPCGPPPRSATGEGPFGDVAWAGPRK

**Q.** For `Oc1c(Cl)cc(Cl)cc1Sc1cc(Cl)cc(Cl)c1O`, which activity change, less the hit threshold is on record?
**A.** Its activity change, less the hit threshold is -1.7% (inactive).

**Q.** `O=c1c(-c2ccccc2)nc(-c2ccccc2)cn1O` was tested. Which activity change, less the hit threshold did it give?
**A.** Its activity change, less the hit threshold is 65.1% (active).

**Q.** `CCCCN(C(=O)CNC(=O)c1cccs1)C(C(=O)NC1CCCC1)c1ccncc1` (stereo unspecified) was tested. Which activity change, less the hit threshold did it give?
**A.** Its activity change, less the hit threshold is -7.8% (inactive).

**Q.** Which activity change, less the hit threshold does the source give for `COC(=O)c1c(NC(=S)Nc2ccc(F)cc2[N+](=O)[O-])sc2c1CCCCC2` here?
**A.** Its activity change, less the hit threshold is 1.5% (active).

**Q.** For `Cc1cccc(/C=N/Nc2ccc3ccccc3n2)c1`, which activity change, less the hit threshold is on record?
**A.** Its activity change, less the hit threshold is -14.1% (inactive).

**Q.** Which activity change, less the hit threshold does the source give for `CCOCCCn1c(=S)[nH]c2cc(C(=O)NCCOC)ccc2c1=O` here?
**A.** Its activity change, less the hit threshold is -10.4% (inactive).

**Q.** For `O=C(C[n+]1ccccc1)N/N=C/c1ccc(Cl)c(Cl)c1`, which activity change, less the hit threshold is on record?
**A.** The activity change, less the hit threshold was -28.9% (inactive).

**Q.** With `CCN(Cc1ccccc1)C(=S)NC(=O)c1ccccc1Br` as the compound, how does the activity change, less the hit threshold read?
**A.** The activity change, less the hit threshold was 66.7% (active).

**Q.** For `O=C(NC(=S)Nc1cccc([N+](=O)[O-])c1)c1ccco1`, which activity change, less the hit threshold is on record?
**A.** Its activity change, less the hit threshold is -20.7% (inactive).

**Q.** With `O=C(NC(=S)Nc1ccccc1)c1cccs1` as the compound, how does the activity change, less the hit threshold read?
**A.** Its activity change, less the hit threshold is 3.3% (active).

**Q.** Which activity change, less the hit threshold does the source give for `O=C(Nc1ccc(Cl)cc1Cl)c1n[nH]c(Cn2cncn2)n1` here?
**A.** The activity change, less the hit threshold was -6% (inactive).

**Q.** `CCC1(c2ccccc2)NC(=S)N(c2ccc(C)cc2)N1` (stereo unspecified) was tested. Which activity change, less the hit threshold did it give?
**A.** The activity change, less the hit threshold was 102% (active).

**Q.** `O=C(NC(=S)N1CCc2ccccc21)c1ccccc1Br` was tested. Which activity change, less the hit threshold did it give?
**A.** The activity change, less the hit threshold was 105% (active).

**Q.** `CC(C)(C)Cc1nnc(NC(=O)c2ccco2)s1` was tested. Which activity change, less the hit threshold did it give?
**A.** Its activity change, less the hit threshold is -19.2% (inactive).

**Q.** For `COc1cccc2sc(Nc3nc(-c4ccccn4)cs3)nc12`, which activity change, less the hit threshold is on record?
**A.** The activity change, less the hit threshold was 20.3% (active).

**Q.** For `O=C(NCc1cccs1)C1CCC(CNS(=O)(=O)c2cccs2)CC1` (stereo unspecified), which activity change, less the hit threshold is on record?
**A.** Its activity change, less the hit threshold is -28.1% (inactive).

**Q.** With `Cc1ccc(CNS(=O)(=O)c2cc3c4c(c2)CCN4C(=O)CC3)cc1` as the compound, how does the activity change, less the hit threshold read?
**A.** The activity change, less the hit threshold was -11.7% (inactive).

**Q.** With `Cn1c(CNC(=O)CNC(=O)c2ccc(F)cc2)cc(=O)n(C)c1=O` as the compound, how does the activity change, less the hit threshold read?
**A.** Its activity change, less the hit threshold is -10.8% (inactive).

**Q.** `COc1ccc(-c2cnn(C3CCS(=O)(=O)C3)c2N)cc1` (stereo unspecified) was tested. Which activity change, less the hit threshold did it give?
**A.** Its activity change, less the hit threshold is -16.8% (inactive).

**Q.** Which activity change, less the hit threshold does the source give for `CS(=O)(=O)N(CCc1ccccc1)CC(=O)N1CCN(c2ccc(F)cc2)CC1` here?
**A.** The activity change, less the hit threshold was -26.1% (inactive).

**Q.** How did the activity change, less the hit threshold turn out when `Cc1cc(Cl)c(S(=O)(=O)N2CCSCC2)cc1OCC(=O)NC1CCCCC1` was run?
**A.** Its activity change, less the hit threshold is 57.4% (active).

**Q.** How did the activity change, less the hit threshold turn out when `C/C(=N\O)C1CC(CC(=O)O)C1(C)C` (stereo unspecified) was run?
**A.** Its activity change, less the hit threshold is -14.4% (inactive).

**Q.** For `COc1cccc(C(=O)/C=C/Nc2ccc(S(=O)(=O)Nc3cnc4ccccc4n3)cc2)c1`, which activity change, less the hit threshold is on record?
**A.** Its activity change, less the hit threshold is -20.6% (inactive).

**Q.** `COc1cccc(NC(=O)c2cncs2)c1` was tested. Which activity change, less the hit threshold did it give?
**A.** The activity change, less the hit threshold was -22.6% (inactive).

**Q.** How did the activity change, less the hit threshold turn out when `O=c1cc(-c2ccccc2)cc(-c2ccccc2)n1O` was run?
**A.** The activity change, less the hit threshold was 57.6% (active).

**Q.** `Cc1ccc(/C=N/N2C(=O)c3ccccc3NC2c2ccc(C)cc2)cc1` (stereo unspecified) was tested. Which activity change, less the hit threshold did it give?
**A.** Its activity change, less the hit threshold is -15.6% (inactive).

**Q.** For `CC1CCC(n2c(=S)[nH]c3ccccc3c2=O)CC1` (stereo unspecified), which activity change, less the hit threshold is on record?
**A.** The activity change, less the hit threshold was 47.8% (active).

**Q.** With `COc1ccc(C(=O)CNc2ccccc2C#N)cc1` as the compound, how does the activity change, less the hit threshold read?
**A.** The activity change, less the hit threshold was -15% (inactive).

**Q.** Which activity change, less the hit threshold does the source give for `O=C(NC(=S)Nc1ccc(N2CCOCC2)c(Cl)c1)c1sc2ccccc2c1Cl` here?
**A.** Its activity change, less the hit threshold is -10.6% (inactive).

**Q.** With `CCc1cc2c(=O)n(CCC(C)C)c(=S)[nH]c2s1` as the compound, how does the activity change, less the hit threshold read?
**A.** Its activity change, less the hit threshold is 54% (active).

**Q.** How did the activity change, less the hit threshold turn out when `CCOc1ccc(NC(=S)NS(=O)(=O)c2cc(Br)ccc2OCC)cc1` was run?
**A.** Its activity change, less the hit threshold is 35.9% (active).

**Q.** Which activity change, less the hit threshold does the source give for `Cc1ccc(NC(=S)N2CCN(c3ccccc3F)CC2)c(C)c1` here?
**A.** Its activity change, less the hit threshold is -10.4% (inactive).

**Q.** `COc1ccc(S(=O)(=O)Nc2cccnc2)cc1` was tested. Which activity change, less the hit threshold did it give?
**A.** The activity change, less the hit threshold was -17.2% (inactive).

**Q.** `O=C(NN=C1c2ccccc2-c2ccccc21)c1ccccc1` was tested. Which activity change, less the hit threshold did it give?
**A.** Its activity change, less the hit threshold is 0% (inactive).

**Q.** Which activity change, less the hit threshold does the source give for `COCCn1c(=S)[nH]c2sc3c(c2c1=O)CCCC3` here?
**A.** Its activity change, less the hit threshold is 31.9% (active).

**Q.** With `O=C(Nc1nc(=S)ss1)c1ccc(Cl)cc1Cl` as the compound, how does the activity change, less the hit threshold read?
**A.** The activity change, less the hit threshold was 100% (active).

**Q.** For `COc1cc(/C=C/C(=O)O)ccc1OS(=O)(=O)c1cc(C)ccc1C`, which activity change, less the hit threshold is on record?
**A.** The activity change, less the hit threshold was -16.4% (inactive).

**Q.** How did the activity change, less the hit threshold turn out when `COc1ccccc1C(=O)NCc1ccc2c(c1)OCO2` was run?
**A.** The activity change, less the hit threshold was -21.4% (inactive).

**Q.** For `CCSc1nnc(NC(=O)Cn2cnc3c2c(=O)n(C)c(=O)n3C)s1`, which activity change, less the hit threshold is on record?
**A.** The activity change, less the hit threshold was -15.7% (inactive).

**Q.** With `Cc1cc(S(=O)(=O)N2CCOCC2)ccc1OCC(=O)NCc1ccco1` as the compound, how does the activity change, less the hit threshold read?
**A.** Its activity change, less the hit threshold is -12.9% (inactive).

**Q.** For `O=C(c1cccc(C(F)(F)F)c1)C1CCCN(C(=O)CCn2cnnn2)C1` (stereo unspecified), which activity change, less the hit threshold is on record?
**A.** Its activity change, less the hit threshold is -8.8% (inactive).

**Q.** With `Cc1cnc(NC(=O)CN2CCN(c3ccccc3F)CC2)s1` as the compound, how does the activity change, less the hit threshold read?
**A.** The activity change, less the hit threshold was -16.9% (inactive).

**Q.** `O=C(Nc1ccc(Oc2cccnc2)cc1)c1cccc([N+](=O)[O-])c1` was tested. Which activity change, less the hit threshold did it give?
**A.** Its activity change, less the hit threshold is -14.1% (inactive).

**Q.** How did the activity change, less the hit threshold turn out when `COC(=O)c1ccc(CSc2ncnc3sc(C)c(C)c23)o1` was run?
**A.** The activity change, less the hit threshold was -6.5% (inactive).

**Q.** `CC(C)C(=O)Nc1ccc2c(c1)Cc1cc(NC(=O)C(C)C)ccc1-2` was tested. Which activity change, less the hit threshold did it give?
**A.** The activity change, less the hit threshold was -17.9% (inactive).

**Q.** With `Cn1c(=O)[nH]c(=O)c2c1nc(CN1CCN(c3ccccc3F)CC1)n2CCCc1ccccc1` as the compound, how does the activity change, less the hit threshold read?
**A.** The activity change, less the hit threshold was -12.9% (inactive).

**Q.** How did the activity change, less the hit threshold turn out when `O=C(CN1CCN(c2ccccc2O)CC1)NC(=O)NCc1ccco1` was run?
**A.** Its activity change, less the hit threshold is -18.7% (inactive).

**Q.** For `COCCn1c(SCC(=O)Nc2cc(C)cc(C)c2)nc2ccccc2c1=O`, which activity change, less the hit threshold is on record?
**A.** Its activity change, less the hit threshold is -17.4% (inactive).

**Q.** With `Cc1ccccc1Cn1nc(C)c(NC(=O)c2ccccc2)c1C` as the compound, how does the activity change, less the hit threshold read?
**A.** The activity change, less the hit threshold was 51.6% (active).

**Q.** `Cc1ccc(/C=N/NC(=O)c2cc3ccccc3cc2O)o1` was tested. Which activity change, less the hit threshold did it give?
**A.** The activity change, less the hit threshold was 77.9% (active).

**Q.** `Cc1ccc(C2c3c(-c4ccccc4O)n[nH]c3C(=O)N2Cc2ccncc2)cc1` (stereo unspecified) was tested. Which activity change, less the hit threshold did it give?
**A.** Its activity change, less the hit threshold is -18.8% (inactive).

**Q.** For `NS(=O)(=O)c1ccc(Sc2ccc3c(c2)CCC3)nc1`, which activity change, less the hit threshold is on record?
**A.** Its activity change, less the hit threshold is -2.7% (inactive).

**Q.** For `COc1ccc(-c2csc(NC(=S)NC(=O)c3ccco3)n2)cc1`, which activity change, less the hit threshold is on record?
**A.** The activity change, less the hit threshold was -0.4% (inactive).

**Q.** With `S=c1[nH]c(-c2ccccc2)cn1/N=C/c1cccc2ccccc12` as the compound, how does the activity change, less the hit threshold read?
**A.** Its activity change, less the hit threshold is -7.9% (inactive).

**Q.** Which activity change, less the hit threshold does the source give for `O=[N+]([O-])c1ccc(Nc2ccc(Cl)cc2)nc1` here?
**A.** Its activity change, less the hit threshold is 3.5% (active).

**Q.** For `Cc1nnc(SCc2cc(=O)oc3cc(O)ccc23)n1Cc1ccccc1`, which activity change, less the hit threshold is on record?
**A.** Its activity change, less the hit threshold is -14.7% (inactive).

**Q.** How did the activity change, less the hit threshold turn out when `COc1ccc(/C=C2/S/C(=N/N=C3\CC4CCC3(C)C4(C)C)NC2=O)cc1` (stereo unspecified) was run?
**A.** The activity change, less the hit threshold was -9.1% (inactive).

**Q.** With `O=C(c1ccc2c(c1)N(Cc1ccccc1F)C(=O)c1ccccc1S2(=O)=O)N1CCCC1` as the compound, how does the activity change, less the hit threshold read?
**A.** Its activity change, less the hit threshold is -23.2% (inactive).

**Q.** How did the activity change, less the hit threshold turn out when `CN(C)CCNc1ncnc2c1sc1nc(N3CCCC3)c3c(c12)CC(C)(C)OC3` was run?
**A.** The activity change, less the hit threshold was -13.1% (inactive).

**Q.** Which activity change, less the hit threshold does the source give for `Cc1ccc(NC(=S)NC(=O)c2sc3ccccc3c2Cl)c(C(=O)O)c1` here?
**A.** Its activity change, less the hit threshold is 13.9% (active).

**Q.** For `COc1ccc(NS(=O)(=O)c2ccc3ccccc3c2)c2ncccc12`, which activity change, less the hit threshold is on record?
**A.** Its activity change, less the hit threshold is -12.6% (inactive).
